Where “and” joins values, the source holds several entries; their conditions need not be identical. Equal values may be shown once. Hit rate of the full screen: of about 5,500 compounds, about 2,000 (36%) were called active. Not shown: some 18% with an inconclusive outcome. Cut-off read from the data, not from the text of the source: active = normalized growth mostly below about 0.91 (no sharp cut-off); inconclusive = no clear call, values can overlap the other calls; inactive = mostly above about 0.92. The list shows a part of the results.
Test: chemical genetic growth profiling, strain panel (AID 1159580);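 note: tested at 20 µM; growth read once vehicle control cultures reached saturation at 30 °C; 1 = growth at the plate median or of vehicle wells; lower values mean less growth of the strain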
Settings: S. cerevisiae deletion strains, growth OD
[1] = locus YMR307W, strain GAS1, active compounds read low
[2] = locus YNL322C, strain KRE1, active compounds read low

Measured: normalized growth

NC(C(=O)N[C@@H]1C(=O)N2C(C(=O)O)=C(Cl)CS[C@H]12)c1ccccc1 (stereo not given in full)
inactive: locus YAL040C, strain CLN3, active compounds read low 0.986 | locus YDR363W, strain ESC2, active compounds read low 1.03 | locus YER002W, strain NOP16, active compounds read low 1 | [1] 0.998 | locus YNL175C, strain NOP13, active compounds read low 1.01 | locus YNL197C, strain WHI3, active compounds read low 0.99 | locus YNL224C, strain SQS1, active compounds read low 1.01 | [2] 1 | locus YOR083W, strain WHI5 (second series), active compounds read low 0.992

CC1=C(C(=O)O)N2C(=O)[C@@H](NC(=O)[C@@H](N)c3ccc(O)cc3)[C@H]2SC1
inactive: locus YAL013W, strain DEP1, active compounds read low 0.993 | locus YAL021C, strain ccr4, active compounds read low 1.02 | locus YAL026C, strain drs2, active compounds read low 1.04 | locus YAL030W, strain snc1, active compounds read low 1.03 | locus YBL061C, strain skt5, active compounds read low 1.03 | locus YBR009C, strain hhf1, active compounds read low 1.03 | locus YBR021W, strain FUR4, active compounds read low 1.01 | locus YBR023C, strain chs3, active compounds read low 1.06 | locus YBR171W, strain sec66, active compounds read low 1.03 | locus YBR229C, strain ROT2, active compounds read low 0.958 | locus YBR231C, strain swc5, active compounds read low 1.04 | locus YBR279W, strain paf1, active compounds read low 1.02 | locus YCL011C, strain gbp2, active compounds read low 1.01 | locus YCL016C, strain dcc1, active compounds read low 1.03 | locus YCL029C, strain bik1, active compounds read low 0.984 | locus YCL061C, strain MRC1, active compounds read low 1.04 | locus YCL069W, strain vba3, active compounds read low 1.03 | locus YCR088W, strain abp1, active compounds read low 1.02 | locus YDL005C, strain med2, active compounds read low 1.03 | locus YDL035C, strain GPR1, active compounds read low 0.956 | locus YDL040C, strain nat1, active compounds read low 1.02 | locus YDL074C, strain BRE1, active compounds read low 1.01 | locus YDL101C, strain DUN1, active compounds read low 0.99 | locus YDL185W, strain tfp1, active compounds read low 0.953 | locus YDL192W, strain arf1, active compounds read low 0.971 | locus YDR001C, strain nth1, active compounds read low 1.04 | locus YDR069C, strain doa4, active compounds read low 1.05 | locus YDR101C, strain arx1, active compounds read low 0.965 | locus YDR137W, strain rgp1, active compounds read low 1.03 | locus YDR150W, strain NUM1, active compounds read low 0.985 | locus YDR159W, strain sac3, active compounds read low 1.04 | locus YDR162C, strain NBP2, active compounds read low 0.967 | locus YDR195W, strain ref2 1 | locus YDR297W, strain sur2, active compounds read low 1.03 | locus YDR318W, strain mcm21, active compounds read low 0.994 | locus YDR334W, strain swr1, active compounds read low 1.03 | locus YDR335W, strain msn5, active compounds read low 1.02 | locus YDR388W, active compounds read low 0.979 | locus YDR392W, strain spt3, active compounds read low 1.05 | locus YDR502C, strain sam2, active compounds read low 0.984 | locus YEL003W, strain gim4, active compounds read low 1.03 | locus YEL037C, strain rad23, active compounds read low 1.03 | locus YEL061C, strain CIN8 (second series), active compounds read low 1.04 | locus YEL061C, strain CIN8, active compounds read low 0.988 | locus YER015W, strain faa2, active compounds read low 1.01 | locus YER016W, strain bim1, active compounds read low 1.02 | locus YER110C, active compounds read low 0.973 | locus YER111C, strain swi4, active compounds read low 1.03 | locus YER155C, strain BEM2 (second series), active compounds read low 1.07 | locus YER155C, strain BEM2, active compounds read low 0.995 | locus YER167W, strain BCK2, active compounds read low 0.995 | locus YFR010W, strain ubp6, active compounds read low 1.06 | locus YGL078C, strain dbp3, active compounds read low 1 | locus YGL086W, strain mad1, active compounds read low 0.982 | locus YGL167C, strain pmr1, active compounds read low 1.03 | locus YGL173C, strain kem1, active compounds read low 1.04 | locus YGL227W, strain vid30, active compounds read low 1.03 | locus YGL240W, strain doc1, active compounds read low 1.03 | locus YGL248W, strain PDE1, active compounds read low 1.01 | locus YGL253W, strain hxk2, active compounds read low 1.02 | locus YGR135W, strain pre9, active compounds read low 1.03 | locus YGR229C, strain SMI1, active compounds read low 0.978 | locus YGR252W, strain gcn5, active compounds read low 0.999 | locus YHR013C, strain ard1, active compounds read low 1.06 | locus YHR027C, strain rpn1, active compounds read low 1.02 | locus YHR030C, strain SLT2, active compounds read low 0.986 and 0.97 | locus YHR079C, strain IRE1 (second series), active compounds read low 0.985 | locus YHR079C, strain IRE1, active compounds read low 0.99 | locus YHR094C, strain hxt1, active compounds read low 0.983 | locus YHR129C, strain ARP1, active compounds read low 0.987 | locus YHR142W, strain chs7, active compounds read low 1.04 | locus YHR200W, strain rpn10, active compounds read low 0.967 | locus YIL066C, strain RNR3, active compounds read low 0.98 | locus YIL073C, strain SPO22, active compounds read low 0.981 | locus YIL125W, strain kgd1, active compounds read low 0.988 | locus YIR030C, strain dcg1, active compounds read low 0.982 | locus YJL092W, strain hpr5, active compounds read low 1.04 | locus YJL095W, strain BCK1 (second series), active compounds read low 1.02 | locus YJL095W, strain BCK1, active compounds read low 1.05 and 0.976 | locus YJL115W, strain asf1, active compounds read low 1.04 | locus YJL129C, strain trk1, active compounds read low 1.04 | locus YJL134W, strain LCB3, active compounds read low 0.983 | locus YJL154C, strain vps35, active compounds read low 1.01 | locus YJL164C, strain tpk1, active compounds read low 1.03 | locus YJL166W, strain qcr8, active compounds read low 1.03 | locus YJL168C, strain set2, active compounds read low 0.982 | locus YJL187C, strain SWE1 (second series), active compounds read low 1 | locus YJR043C, strain POL32, active compounds read low 0.97 | locus YJR066W, strain TOR1, active compounds read low 0.979 | locus YKL009W, strain mrt4, active compounds read low 1.05 | locus YKL068W, active compounds read low 0.978 | locus YKL085W, strain MDH1 (second series), active compounds read low 0.991 | locus YKL085W, strain MDH1, active compounds read low 0.991 | locus YKL160W, strain elf1, active compounds read low 1.02 | locus YKR001C, strain vps1, active compounds read low 0.993 | locus YKR026C, strain gcn3, active compounds read low 0.999 | locus YKR091W, strain srl3, active compounds read low 1.03 | locus YLL001W, strain dnm1, active compounds read low 1.04 | locus YLL026W, active compounds read low 1.03 | locus YLL041C, strain sdh2, active compounds read low 1.03 | locus YLR027C, strain aat2, active compounds read low 1.03 | locus YLR039C, strain RIC1, active compounds read low 0.992 | locus YLR058C, strain SHM2, active compounds read low 0.988 | locus YLR102C, strain apc9, active compounds read low 0.985 | locus YLR113W, strain HOG1, active compounds read low 0.932 | locus YLR221C, strain rsa3, active compounds read low 1.04 | locus YLR258W, strain gsy2, active compounds read low 1.02 | locus YLR262C, strain YPT6 (second series), active compounds read low 1.07 | locus YLR262C, strain YPT6, active compounds read low 0.941 | locus YLR268W, strain sec22, active compounds read low 0.977 | locus YLR320W, strain mms22, active compounds read low 1.03 | locus YLR330W, strain CHS5, active compounds read low 0.988 | locus YLR342W, strain FKS1 (second series), active compounds read low 0.979 | locus YLR342W, strain FKS1, active compounds read low 1.03 | locus YLR357W, strain rsc2, active compounds read low 1.04 | locus YLR370C, strain arc18, active compounds read low 1.02 | locus YLR371W, strain rom2, active compounds read low 0.968 | locus YLR384C, strain iki3, active compounds read low 1.03 | locus YLR418C, strain cdc73, active compounds read low 1.02 | locus YML016C, strain PPZ1, active compounds read low 0.99 | locus YML032C, strain rad52, active compounds read low 0.984 | locus YML120C, strain ndi1, active compounds read low 1.03 | locus YML124C, strain tub3, active compounds read low 0.981 | locus YMR058W, strain fet3, active compounds read low 1 | locus YMR078C, strain ctf18, active compounds read low 0.982 | locus YMR125W, strain sto1, active compounds read low 1.04 | locus YMR129W, active compounds read low 1.03 | locus YMR205C, strain PFK2, active compounds read low 1.03 | locus YMR223W, strain ubp8, active compounds read low 1.01 | locus YMR231W, strain pep5, active compounds read low 1.02 | locus YMR263W, strain SAP30, active compounds read low 0.996 | [1] 0.967 | locus YNL067W, strain RPL9B, active compounds read low 1 | locus YNL071W, strain lat1, active compounds read low 1.02 | locus YNL128W, strain TEP1, active compounds read low 0.983 | locus YNL183C, strain NPR1, active compounds read low 0.929 | locus YNL209W, strain ssb2, active compounds read low 1.01 | locus YNL233W, strain BNI4, active compounds read low 1.02 | locus YNL248C, strain rpa49, active compounds read low 1.04 | locus YNL250W, strain rad50, active compounds read low 0.984 | locus YNL271C, strain bni1, active compounds read low 0.984 | locus YNL298W, strain CLA4, active compounds read low 0.981 | locus YNL307C, strain MCK1, active compounds read low 0.983 | locus YNL322C, strain KRE1 (second series), active compounds read low 1.03 | [2] 0.998 | locus YNR049C, strain mso1, active compounds read low 1.03 | locus YNR052C, strain pop2, active compounds read low 0.982 | locus YOL006C, strain TOP1, active compounds read low 1.1 | locus YOL012C, strain htz1 0.974 | locus YOL147C, strain pex11, active compounds read low 0.994 | locus YOR001W, strain rrp6, active compounds read low 1.06 | locus YOR061W, strain CKA2, active compounds read low 0.968 | locus YOR069W, strain VPS5, active compounds read low 0.987 | locus YOR070C, strain gyp1, active compounds read low 1.02 | locus YOR080W, strain dia2, active compounds read low 1.03 | locus YOR083W, strain WHI5, active compounds read low 1.03 | locus YOR106W, strain vam3, active compounds read low 1.03 | locus YOR136W, strain idh2, active compounds read low 0.978 | locus YOR144C, strain elg1, active compounds read low 0.981 | locus YOR184W, strain ser1, active compounds read low 0.988 | locus YOR231W, strain MKK1, active compounds read low 0.966 | locus YOR265W, strain rbl2, active compounds read low 1.02 | locus YOR270C, strain vph1, active compounds read low 1.04 | locus YOR290C, strain snf2, active compounds read low 1.03 | locus YOR316C, strain cot1, active compounds read low 0.957 | locus YPL051W, strain arl3, active compounds read low 1.04 | locus YPL078C, strain atp4, active compounds read low 1.05 | locus YPL106C, strain sse1, active compounds read low 1.02 | locus YPL240C, strain hsp82, active compounds read low 1.02 | locus YPL241C, strain CIN2, active compounds read low 0.989 | locus YPL256C, strain CLN2, active compounds read low 0.976 | locus YPR119W, strain clb2, active compounds read low 0.972 | locus YPR141C, strain kar3, active compounds read low 0.958 | locus YPR163C, strain tif3, active compounds read low 0.981 | locus YPR167C, strain met16, active compounds read low 0.989 | strain wtn01, active compounds read low 0.987
